Screening results deposited in PubChem by National Center for Advancing Translational Sciences (NCATS).
This is one part of a sample in which hits are shown more often than they occur.
Shiga inhibitor – blocks Shiga toxin action in Vero cells | Vero cells, Shiga toxin protein synthesis inhibition reporter | inhibition, % at 38.7 µM | 9.2% of 290,000 active | AID 2315; in the data active = inhibition mostly above about 28%, no sharp cut-off; inactive = mostly below about 43%; note: 0% is about no effect
LmPK inh – blocks Leishmania mexicana pyruvate kinase activity; Q27686; purified LmPK, Kinase-Glo ATP luminescence, 1 h; Potency, µM (top dose mostly 57.5 µM), inactives show top-dose activity change, negative = inhibition, usual class: inhibitors; 0.37% of 290,000 active; AID 1721; note: potency is the fitted concentration of half-maximal effect; % is set by controls: 0 for no effect and ±100 for the full control effect
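qHTS format; LmPK 0.1 nM; substrates PEP 0.5 mM and ADP 0.1 mM. One-hour room-temperature incubation, then coupled luciferase luminescence; 0.5 nM enzyme wells mark activation.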
FBPA Giardia inh – Giardia lamblia aldolase inhibition; A8B2U2; Potency, µM (titrated, usually from 59.6 µM), for inactives: at the highest dose activity, negative = inhibition, usual class: inhibitors; 0.71% of 290,000 active; purified Giardia FBPA; AID 2451; note: potency is the fitted concentration of half-maximal effect; % is set by controls: 0 for no effect and ±100 for the full control effect; nearly all actives have a fitted effect of over 55% in size
Target sequence (A8B2U2 whole entry, looked up): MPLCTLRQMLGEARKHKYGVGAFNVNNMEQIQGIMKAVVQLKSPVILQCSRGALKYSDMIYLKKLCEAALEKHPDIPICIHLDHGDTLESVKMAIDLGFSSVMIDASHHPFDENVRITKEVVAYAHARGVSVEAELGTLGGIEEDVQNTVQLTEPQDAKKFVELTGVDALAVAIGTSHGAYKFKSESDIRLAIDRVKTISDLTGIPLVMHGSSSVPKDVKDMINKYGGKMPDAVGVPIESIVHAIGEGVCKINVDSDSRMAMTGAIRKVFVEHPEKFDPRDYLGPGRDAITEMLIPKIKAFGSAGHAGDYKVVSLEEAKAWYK
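Giardia FBPA (40 nM reagent) was preincubated 10 min at RT with compound (up to 57.5 uM final), then substrate plus GAPDH/TPI/NAD/arsenate coupling system with diaphorase/resazurin was added; resorufin fluorescence (525/598 nm) was read after 20 min.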
TbPYK inhibitor – inhibitors of Trypanosoma brucei pyruvate kinase | Q57TT1 | TbPYK enzyme, Kinase-Glo Plus ATP luminescence, 45 min | Potency, µM (highest dose often 76.8 µM), without a hit: at the highest dose activity, negative = inhibition, most hits filed as inhibitors | 0.12% of 410,000 active; note: potency is the fitted concentration of half-maximal effect; % is set by controls: 0 for no effect and ±100 for the full control effect; nearly all actives have a fitted effect of over 50% in size
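T. brucei PYK with substrate was exposed to pin-transferred compounds across a concentration series, then started with 130 uM ADP (final). After 45 min at room temperature, Kinase-Glo Plus luminescence was read, normalized and curve-fitted.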
CHX counter – counter-screen hit for Shiga toxin inhibitors, cycloheximide. cell reporter, cycloheximide protein synthesis inhibition counterscreen. max response, %. 12% of 300,000 active. AID 2314; in the data active = max response mostly above about 13%, no sharp cut-off; inactive = mostly below about 14%; note: read at 38.3 µM for the half of the compounds with a filed dose; 0% is about no effect
RE007 growth inh – less growth of the S. pombe RE007 Vpr strain | S. pombe RE007 Vpr strain, BacTiter-Glo ATP luminescence, 24 h | 0.21% of 360,000 active | AID 651644 | Potency, µM (series often up to 92.2 µM), for the others: at the top dose activity change, negative = less growth, usual class: inhibitors; active = well fitted falling curve with a large enough effect; inconclusive = small, poorly fitted or top-dose-only effect; inactive = no such curve, though single readings can be large or run the other way; note: potency is the fitted concentration of half-maximal effect; % is set by controls: 0 for no effect and ±100 for the full control effect; nearly all actives have a fitted effect of over 50% in size
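Fission yeast RE007 carrying one integrated HIV-1 vpr copy, seeded at OD 0.01 in PMG+AL medium with 23 nL pinned compound. Grown 24 h at 30 degrees; viability read by BacTiter-Glo luminescence after 5 min.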
Numbers without * were called inactive; [ ] = another dose, or the depositor's remark. Unless noted, calls come from the whole dose curve; as a rule, active = well fitted curve in the direction sought with a large enough effect; inconclusive = small, poorly fitted or top-dose-only effect, or another doubt; inactive = no such curve, though single readings can be large; an effect the other way counts as inactive or inconclusive.

CC(=O)c1c(C)nc(Nc2nc3ccccc3s2)nc1C was read as Shiga inhibitor 98*, LmPK inh -7%, FBPA Giardia inh 2%, TbPYK inhibitor 2%, CHX counter 68* and RE007 growth inh -2%.
Screening CCn1nc(C)c(/C=N/NC(=O)Cn2nccc2C)c1C returned Shiga inhibitor 72*, LmPK inh -2%, FBPA Giardia inh 5%, TbPYK inhibitor 1%, CHX counter 37* and RE007 growth inh -5%.
CC(/C=C/c1ccc2c(c1)OCO2)=N\NC(=O)c1ccccc1 was read as Shiga inhibitor 152*, LmPK inh 2%[11.5 µM], FBPA Giardia inh -9%, TbPYK inhibitor 1%, CHX counter 41* and RE007 growth inh -10%.
`COc1ccc(C(CNC(=O)C(C)(C)Oc2ccc(Cl)cc2)N2CCOCC2)cc1` (stereo not given) gave TbPYK inhibitor -2% and RE007 growth inh 4%.
Screening N#CCC(=O)Nc1ccc(C(=O)N2CCN(c3ccccn3)CC2)cc1 returned Shiga inhibitor 3, LmPK inh -1%, FBPA Giardia inh 8%, TbPYK inhibitor 12%, CHX counter -3 and RE007 growth inh -20%.
COCC(=O)Nc1ccc(C(C)C)cc1 was read as Shiga inhibitor 110*, LmPK inh 6%, FBPA Giardia inh 3%, TbPYK inhibitor 0%, CHX counter 37* and RE007 growth inh 0%.
`CCOc1cccc(C(=O)NCc2ccccc2)c1` gave Shiga inhibitor 13, LmPK inh -2%, FBPA Giardia inh 9%, TbPYK inhibitor 9%, CHX counter 7 and RE007 growth inh 1%.
For Cc1ccc(/C=N/NC(=O)c2csc(C)c2)o1 the results were Shiga inhibitor active, LmPK inh -1%, FBPA Giardia inh 0%, TbPYK inhibitor -1%, CHX counter 23* and RE007 growth inh -4%.
`C#CCN1C(=O)S/C(=C\c2ccc(-c3ccc(C(=O)O)cc3C)o2)C1=O` gave Shiga inhibitor 42*, LmPK inh -4%, FBPA Giardia inh -11%, TbPYK inhibitor -22%, CHX counter 39* and RE007 growth inh 8%.
For COc1ccccc1-c1nnc(C2CCN(C(=O)c3cccc(C)c3)CC2)o1 the results were TbPYK inhibitor -7%.
COc1c(O)ccc(/C=N/NC(=O)c2ccc3c(c2)OCCO3)c1[N+](=O)[O-] was read as Shiga inhibitor 52*, LmPK inh 1%, FBPA Giardia inh 0%, TbPYK inhibitor 3%, CHX counter 21* and RE007 growth inh -18%.
`Oc1c(C(c2ccc(Cl)cc2Cl)N2CCN(Cc3ccccc3)CC2)sc2nc(-c3ccco3)nn12` (stereo not given) gave TbPYK inhibitor -21%.
For CCc1ccc(Cn2c(CNS(=O)(=O)c3ccc(F)c(Cl)c3)nc3cccnc32)cc1 the results were TbPYK inhibitor 6%.
Screening C=CCn1c(COc2cccc3cccnc23)nnc1SCC(=O)O returned Shiga inhibitor -13, LmPK inh -9%, FBPA Giardia inh inconclusive, TbPYK inhibitor -10%, CHX counter -2 and RE007 growth inh -15%.
`COc1ccc(C/C(N)=N/OC(=O)c2ccc(Cl)cc2)cc1` gave Shiga inhibitor 55*, LmPK inh 5%, FBPA Giardia inh 7%, TbPYK inhibitor 2%, CHX counter 21* and RE007 growth inh -7%.
Screening Cc1ccc2[nH]c3c(N4CCCCCC4)ncnc3c2c1 returned Shiga inhibitor 65*, LmPK inh 6%, FBPA Giardia inh -5% and CHX counter 18*.
Screening O=C(c1cc(COc2c(F)cccc2F)on1)N1C[C@H]2CC[C@H]1C2 returned Shiga inhibitor 103*, LmPK inh -4%, TbPYK inhibitor 6%, CHX counter 76* and RE007 growth inh 7%.
Screening Cc1ccc(NC(=O)C2CCCN2S(=O)(=O)c2ccc3nc(-c4ccccc4)[nH]c3c2)cc1F (stereo not given) returned TbPYK inhibitor 6%.
For Cc1cc(C(=O)CSc2nnnn2-c2ccc(O)cc2)c(C)n1C the results were Shiga inhibitor 66*, LmPK inh 0%, FBPA Giardia inh 5%, TbPYK inhibitor 7%, CHX counter 25* and RE007 growth inh 1%.
For CCCc1cnc(N2CCN(C(=S)NC)CC2)nc1 the results were Shiga inhibitor 66*, LmPK inh -2%, FBPA Giardia inh 3%, TbPYK inhibitor -8%, CHX counter 44* and RE007 growth inh -6%.
For CCn1nnc(NC(=O)c2ccc(-c3ccccc3[N+](=O)[O-])o2)n1 the results were Shiga inhibitor 38, LmPK inh -4%, FBPA Giardia inh -9%, TbPYK inhibitor 0%, CHX counter 17* and RE007 growth inh -13%.
O=C(N=C1c2ccccc2CN1c1ccc(F)c(F)c1)c1cccnc1 was read as Shiga inhibitor 39, LmPK inh 4%, FBPA Giardia inh -5%, TbPYK inhibitor -1%, CHX counter 29* and RE007 growth inh -20%.
Screening CCOc1ccc(/C=N/NC(=O)CC(=O)NCc2ccccc2)cc1 returned Shiga inhibitor -14, LmPK inh -3%, FBPA Giardia inh -1%, TbPYK inhibitor 0%, CHX counter -2 and RE007 growth inh 41%.
`O=C(CN1C(=O)CCSc2ccccc21)Nc1ccc(C(F)(F)F)cc1` gave TbPYK inhibitor -8%.
For CC(NC(N)=O)C(=O)Nc1ccc(Cl)c(S(=O)(=O)Nc2ccc(Br)cc2)c1 (stereo not given) the results were Shiga inhibitor -12, LmPK inh -4%, FBPA Giardia inh 8%, TbPYK inhibitor -3%, CHX counter -4 and RE007 growth inh 9%.
For Cc1ccc(CSc2ccc(-c3cccs3)nn2)cc1 the results were Shiga inhibitor 47*, LmPK inh -4%, FBPA Giardia inh 1%, TbPYK inhibitor -6%, CHX counter 46* and RE007 growth inh 9%.
For COc1ccc2[nH]cc(CCN=C(NC(=O)c3ccccc3F)Nc3nc(C)cc(C)n3)c2c1 the results were TbPYK inhibitor -11%.
CCCNC(=O)c1ccccc1NC(=O)C1COc2ccccc2O1 (stereo not given) was read as Shiga inhibitor -15, LmPK inh 0%, FBPA Giardia inh 4%, TbPYK inhibitor -9%, CHX counter 22 and RE007 growth inh -5%.
CCOC(=O)c1c(C)[nH]c(C(=O)OCc2ccc(C)cc2)c1C was read as TbPYK inhibitor 9% and RE007 growth inh -14%.
`Cc1c2cnn(CC(=O)N3CCC4(CC3)OCCO4)c(=O)c2c(C)n1Cc1ccccc1Cl` gave Shiga inhibitor 14, LmPK inh -1%, FBPA Giardia inh -1%, TbPYK inhibitor 3%, CHX counter 14* and RE007 growth inh 3%.
COc1ccc(Cl)cc1NC(=O)c1ncn(-c2ccccc2)n1 was read as TbPYK inhibitor 2%.
For COc1ccc2nc3oc(C(=O)NC4CCN(Cc5ccccc5)CC4)cc3cc2c1 the results were Shiga inhibitor 31*, LmPK inh -8%, FBPA Giardia inh 1%, TbPYK inhibitor 0%, CHX counter 17 and RE007 growth inh -9%.
